From PubChem BioAssay
MEP2-GFP yeast = modulators of TOR pathway MEP2-GFP in S. cerevisiae | 0.51% of 330,000 active | S. cerevisiae MEP2-GFP strain, flow cytometry GFP, 3 h; 100% = DMSO control level | AID 2016 | GFP response vs DMSO, % at 10 µM;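 active means GFP response versus DMSO above a set limit, roughly screen mean plus 3 SD, cut at about 180% in these data; inconclusive means fewer than 70 cells counted for a yeast strain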;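 further: median GFP fluorescence of the barcode-gated MEP2-GFP cells per well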
CIT2-GFP yeast = modulators of TOR pathway CIT2-GFP in S. cerevisiae | S. cerevisiae CIT2-GFP strain, flow cytometry, 3 h; 100 means same as DMSO wells | GFP response vs DMSO, % at 10 µM | 0.065% of 320,000 active | AID 2029;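 active means GFP response relative to DMSO above a set limit, near the screen mean plus 3 SD, cut at about 150% in these data; inconclusive means Fewer than 70 cells measured for a yeast strain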;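 further: ratio of well median GFP fluorescence to mean of DMSO wells on the plate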
RPL19A TOR yeast = yeast TOR pathway RPL19A-GFP modulation; 0.3% of 330,000 active; S. cerevisiae RPL19A-GFP strain, flow cytometry, 3 h; active compounds read low; percent response vs DMSO, % at 10 µM;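 active means percent response vs DMSO below 50%; inconclusive means fewer than 70 events counted for the yeast strain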;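 further: median channel GFP fluorescence of the barcoded RPL19A-GFP strain; lower means less RPL19A-GFP as with rapamycin TOR inhibition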
LAP4 TOR yeast = modulators of TOR pathway LAP4-GFP in S. cerevisiae; S. cerevisiae LAP4-GFP multiplex, flow cytometry GFP, 3 h; median GFP as percent of DMSO wells; GFP response vs DMSO, % at 10 µM; 0.34% of 320,000 active;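 active means GFP response vs DMSO above a set limit, about the screen mean plus 3 SD, cut at about 150% in these data; inconclusive means under 70 cell events counted for the yeast strain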
AGP1-GFP MLPCN = modulators of TOR pathway AGP1-GFP in S. cerevisiae; S. cerevisiae AGP1-GFP multiplex flow cytometry, 3 h; GFP as percent of DMSO wells; GFP response vs DMSO, % at 10 µM; 0.02% of 320,000 active; AID 2066;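 active means GFP response relative to DMSO above a set limit, near screen average plus 3 SD, cut at about 150% in these data; inconclusive means fewer than 70 cells counted for the yeast strain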;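 further: median GFP channel fluorescence of the gated AGP1 strain per well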
DSG3 Ab inh = human desmoglein-3 autoantibody binding inhibition | P32926 | DSG3-coupled beads, scFv-anti-DSG3-GFP binding, flow cytometry; active compounds read low | binding (percent of control), % at 10 µM | 0.48% of 310,000 active | AID 588358;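 active means binding more than 3 SD below its plate's average and above zero; inconclusive means below that plate limit but binding exactly zero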;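 further: hits lower antibody fragment binding to DSG3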
Target sequence (P32926 whole entry, looked up, the tested form may be a part): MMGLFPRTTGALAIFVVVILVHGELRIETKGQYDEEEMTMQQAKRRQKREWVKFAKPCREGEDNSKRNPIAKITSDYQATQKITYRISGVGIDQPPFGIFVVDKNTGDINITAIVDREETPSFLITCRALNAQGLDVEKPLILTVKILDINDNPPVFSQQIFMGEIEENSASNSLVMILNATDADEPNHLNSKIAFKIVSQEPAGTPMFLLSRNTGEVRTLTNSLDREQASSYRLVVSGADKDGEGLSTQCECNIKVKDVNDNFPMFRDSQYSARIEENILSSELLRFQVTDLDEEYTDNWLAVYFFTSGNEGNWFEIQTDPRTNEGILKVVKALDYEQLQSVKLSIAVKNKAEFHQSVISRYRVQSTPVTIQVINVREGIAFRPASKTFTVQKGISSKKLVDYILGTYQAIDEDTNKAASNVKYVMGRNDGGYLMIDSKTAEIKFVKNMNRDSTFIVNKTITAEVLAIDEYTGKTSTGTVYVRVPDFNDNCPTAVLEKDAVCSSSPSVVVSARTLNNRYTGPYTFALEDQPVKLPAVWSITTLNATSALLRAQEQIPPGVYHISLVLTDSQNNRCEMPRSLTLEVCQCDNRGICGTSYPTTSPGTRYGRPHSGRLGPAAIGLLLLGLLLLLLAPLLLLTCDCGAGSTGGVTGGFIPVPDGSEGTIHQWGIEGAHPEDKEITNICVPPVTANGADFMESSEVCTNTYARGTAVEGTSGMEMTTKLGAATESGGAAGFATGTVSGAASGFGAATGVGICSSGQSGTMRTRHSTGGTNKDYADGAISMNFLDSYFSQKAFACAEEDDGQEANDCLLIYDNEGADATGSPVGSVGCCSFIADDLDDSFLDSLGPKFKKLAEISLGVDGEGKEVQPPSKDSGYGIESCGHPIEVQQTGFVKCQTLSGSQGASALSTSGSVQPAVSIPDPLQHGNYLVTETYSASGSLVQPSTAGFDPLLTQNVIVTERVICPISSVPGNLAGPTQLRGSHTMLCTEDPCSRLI
A number is an active result; . = inactive; ? = inconclusive; / = no result given; [ ] = another dose, or the depositor's remark. Sampled rows, rich in hits. Any-hit rate of the full collection: about 1.2%.

SMILES	MEP2-GFP yeast	CIT2-GFP yeast	RPL19A TOR yeast	LAP4 TOR yeast	AGP1-GFP MLPCN	DSG3 Ab inh
O=C(Cn1cc(C(=O)c2cccs2)c2ccccc21)NC1CCCCC1	.	/	.	.	.	45
CC(C)C(C(=O)O)N1C(=O)/C(=C/C=C/c2ccco2)SC1=S (configuration not stated)	.	.	.	.	.	76
Cc1ccc(NC(=O)c2cc(-n3cnnc3)ccc2Cl)cc1	.	.	.	.	.	.
CCCCSCCCNC(=O)c1ccc(CS(=O)(=O)c2ccc(OC)cc2)o1	.	.	.	.	.	.
CCOP(=O)(OCC)C(Nc1cccc([N+](=O)[O-])c1)c1ccc(N(C)C)cc1 (configuration not stated)	.	.	.	.	.	.
CN(C)Cc1nc2ccccc2c(=O)n1Cc1nc(-c2cccc([N+](=O)[O-])c2)cs1	.	.	.	.	.	.
COC(=O)[C@@H](NC(=O)N1CCN(C(=O)C2COc3ccccc3O2)CC1)C(C)C (some centres not stated)	.	?	19[may fluoresce violet]	.	?	.
Cc1cccc(N=NC(=S)NNc2cccc(C)c2)c1	/	/	/	/	/	.
Cc1ccc(CNC(=O)c2cc(C3CC3)nc3c2cnn3C(C)C)cc1	.	.	.	.	.	.
CC12CCCC(CC(=O)O)(C1)NC(=O)C2 (configuration not stated)	/	/	/	/	/	64
COc1ccc(CCn2c(=N)c(C(=O)NC3CCCC3)cc3c(=O)n4ccccc4nc32)cc1	.	.	.	.	.	.
CCCCN(CCCC)CCCOC(=O)c1ccc(N)cc1	.	.	.	183	.	.
O=C(Nc1ccc(-c2cn3c(n2)SCC3)cc1)c1ccc2c(c1)OCO2	.	.	.	.	.	83
COc1ccc(NC(=O)CN(c2ccc(OC)cc2)S(=O)(=O)c2ccc(OC)c(OC)c2)cc1	.	.	.	.	.	.
COC(=O)[C@H]1C[C@@]2(O)CN(S(=O)(=O)c3ccc(C)cc3)C[C@@]2(OC(=O)NCc2ccco2)C[C@H]1C(=O)OC	/	/	/	/	/	.
COc1cccc2cc(C(=O)N3CCN(C/C=C/c4ccccc4)CC3)c(=O)oc12	219	.	.	.	.	.
CSc1nc(C)c(Cc2ccccc2)c(=O)[nH]1	.	.	.	.	.	.
O=C(NCc1cccs1)Nc1cccc(Cl)c1	.	.	.	.	.	9.4
CCCCC[C@H](O)/C=C/[C@@H]1[C@@H](CCCCCCC(=O)O)[C@@H](O)C[C@H]1O	.	.	.	175	.	.
CCc1ccc(CNC(=O)C2CCC(=O)N(CCc3ccc(Cl)cc3)C2)nc1 (configuration not stated)	.	.	.	.	.	.
CCn1c(=N)n(CC(=O)c2ccc(Cl)c(Cl)c2)c2ccccc21	.	.	.	.	.	.
CCOC(=O)c1c(S(=O)(=O)N2CCN(c3ccc(F)cc3)CC2)c(C)n(C)c1C	.	.	.	.	.	?
Cc1cccn2c(=O)c3cc(C(=O)NCCc4ccccc4)c(=N)n(Cc4ccco4)c3nc12	400[may fluoresce violet]	?	.	.	?	.
O=c1cc(O)nc(SCc2ccc(Cl)cc2)[nH]1	352[may fluoresce violet]	?	.	.	.	.
CCCc1nnc(SCC(=O)N2CCCCC2)n1CC1CCCO1 (configuration not stated)	200[may fluoresce violet]	?	.	.	.	/
SMILES	MEP2-GFP yeast	CIT2-GFP yeast	RPL19A TOR yeast	LAP4 TOR yeast	AGP1-GFP MLPCN	DSG3 Ab inh
CC(=O)Nc1cccc(NC(=O)CS(=O)(=O)c2cn(CC(=O)N3CCOCC3)c3ccccc23)c1	.	.	.	.	.	.
CC(C)[C@H](NC(=O)c1ccco1)C(=O)OCC(=O)Nc1ccc(Cl)c(S(=O)(=O)N(C)C)c1	178[may fluoresce violet]	?	21[may fluoresce violet]	.	?	.
CC(C)[C@H](NC(=O)c1ccco1)C(=O)OCC(=O)Nc1cccc(F)c1	.	.	.	.	.	.
Cc1cc(C(=O)OCC(=O)NCCc2ccc(S(N)(=O)=O)cc2)c2ccccc2n1	.	.	?	.	.	.
CCOC(=O)c1cc2ccc(OC(=O)c3ccco3)cc2oc1=O	198[may fluoresce violet]	?	50[may fluoresce violet]	.	?	.
COc1ccc(Cn2c(=N)c(C(=O)NC3CCCCC3)cc3c(=O)n4ccccc4nc32)cc1	.	.	.	.	.	.
CC(=O)CCn1cc([N+](=O)[O-])nc1C	.	.	.	.	.	/
CN(CC(=O)Nc1ccc(F)c(F)c1)S(=O)(=O)c1cccs1	?	?	27[may fluoresce violet]	?	?	.
Cc1onc(-c2ccccc2)c1C(=O)N1CCC(C)CC1	221	.	.	160	.	.
Cc1ccc(-c2nnn(CC(=O)N(CCN3CCOCC3)C(C(=O)NC(C)(C)C)c3ccco3)n2)cc1 (configuration not stated)	.	.	.	.	.	.
COc1ccc(NC(=O)Cn2nnc(C(=O)NCc3ccccc3)c2N)cc1Cl	.	.	.	.	.	89
Nc1nc(Nc2cccc(Cl)c2)nc(NCCO)c1[N+](=O)[O-]	.	.	.	.	.	.
Cn1c(=O)c(NCCO)c2c3c(cccc31)C(=O)c1ccccc1-2	.	.	.	.	.	.
CCOc1ccc(N(CC(=O)OC)S(=O)(=O)c2ccc(OC)c(OC)c2)cc1	205[may fluoresce violet]	?	.	.	/	.
Cc1cc(C)c2c(N=NN3CCCCC3)[nH]nc2n1	.	169	.	.	.	.
O=C(Nc1ccc([N+](=O)[O-])cc1)Nn1cnnc1	.	.	.	.	.	.
CCOc1ccccc1C1N=C(c2ccc(OC)cc2)CC(c2ccccc2O)N1 (configuration not stated)	.	.	.	167	.	.
CCOC(=O)C1=C(N)OC2=C(C(=O)CCC2)C1c1cccnc1 (configuration not stated)	295[may fluoresce violet]	?	/	.	?	.
O=C(NCc1cccnc1)c1cccc(S(=O)(=O)NCc2ccccc2)c1	.	.	.	.	.	.
CC(=O)N(Cc1ccc(Cl)cc1)c1cnccn1	293[may fluoresce violet]	?	.	.	?	.
Cc1cccn2c(=O)c3cc(C(N)=S)c(=N)n(CCCN4CCOCC4)c3nc12	.	.	25	.	.	.
C=CCCOc1ccccc1C(N)=O	.	/	.	/	/	/
CC1CC(C)(C)CC2(C1)NC(=O)N(CC(=O)Nc1ccc(N3CCCCC3)cc1)C2=O (configuration not stated)	.	.	.	.	.	.
Cc1ccc(SCc2c(C(=O)N/N=C/c3ccoc3)nnn2-c2nonc2N)cc1	.	.	.	.	.	.
CC(=O)Nc1ccc(S(=O)(=O)N2CCC(C(N)=O)(N3CCCCC3)CC2)cc1	.	.	.	.	.	38
SMILES	MEP2-GFP yeast	CIT2-GFP yeast	RPL19A TOR yeast	LAP4 TOR yeast	AGP1-GFP MLPCN	DSG3 Ab inh
O=C(Cn1c(=O)n(-c2ccccc2)c(=O)c2sccc21)N1CCCC1	184[may fluoresce violet]	?	43[may fluoresce violet]	.	?	.
CCCCOc1ccc(/C=N/NC(=S)Nc2cccc(C)c2C)cc1	.	.	.	.	.	2.8
CSc1nc(C)c(CCOCc2ccccc2)c(=O)[nH]1	233[may fluoresce violet]	?	.	.	?	.
CCCCNc1c(-c2ccc(-c3ccc(OC)cc3)c(OC)c2)nc2ccccn12	.	.	.	.	.	.
O=S(=O)(Nc1cccc(-c2ccc(N3CCCCCC3)nn2)c1)c1ccccc1F	.	.	47	.	.	.
CN1CCSc2ccc(C(=O)NCc3ccccc3F)cc21	.	.	.	.	.	.
